Inconclusive results are not listed. Values without a mark were called inactive. Calls follow the shape of the dose curve; as a rule, active = well fitted inhibition curve with a large enough effect in the repeat runs; inconclusive = weak or mixed curves; inactive = no such curve, though single readings can be large or run the other way.
target: Estrogen receptor (Homo sapiens) (UniProt P03372); test: qHTS assay to identify small molecule antagonists of the estrogen receptor alpha (ER-alpha) signaling pathway using the BG1 cell line in the presence of 0.1 nM 17-beta-estradiol (AID 1259244); settings: VM7Luc4E2 (BG1) ERE-luciferase, antagonist mode, 0.1 nM E2, 22 h; series mostly up to 92.4 µM; activity change, negative = inhibition: at the top concentration; also: nearly all actives have a fitted effect of over 50% in size
Description: National Center for Advancing Translational Sciences [NCATS]
NIH Chemical Genomics Center [NCGC]
U.S. Environmental Protection Agency [EPA]
National Institutes of Environmental Health Sciences [NIEHS]
National Toxicology Program [NTP]
U.S. Food and Drug Administration [FDA]
Estrogen receptor (ER), a member of the nuclear hormone receptor plays an important role in development, metabolic homeostasis and reproduction. Two subtypes of ER, ER-alpha and ER-beta, have similar expression patterns with some uniqueness in both types. Endocrine disrupting chemicals (EDCs) and their interactions with steroid hormone receptors like ER causes disruption of normal endocrine function. Therefore, it is important to understand the effect of environmental chemicals in ER signaling pathway. For identifying ER antagonists, VM7Luc4E2 cell line was used to screen against Tox21 compound libraries.
VM7Luc4E2 cell line (provided by Denison MS, University of California) endogenously express full-length ER-alpha and is stably transfected with a plasmid containing four estrogen responsive elements (ERE) upstream of a luciferase reporter gene. The current screening for identification of ER-alpha inhibitors against Tox21 compound libraries used lower concentration (0.1 nM) of 17beta-Estradiol as a stimulator.
Tox21 Assay Protocol Summary:
VM7Luc4E2 cells were cultured in phenol red free assay medium containing 10% charcoal stripped FBS for 5 days prior to the assay. The cells were dispensed at 4,000 cells/well in 4 uL of assay medium into white wall/solid-bottom 1536-well plates (Corning Life Sciences, Corning, NY) using a Multidrop Combi (ThermoFisher Scientific, Waltham, MA) dispenser. After the assay plates were incubated at 37C and 5% CO2 for 24 hr, 23 nL of compounds dissolved in DMSO, positive controls or DMSO only was transferred to the assay plates by a Pintool station (Kalypsys, San Diego, CA). The transfer of compounds was followed by the addition of 1 uL of 0.1 nM (final concentration) agonist (17beta-Estradiol)/assay medium using a Flying Reagent Dispenser (FRD, Aurora Discovery, San Diego, CA). The plates were incubated at 37C and 5% CO2 for 22 hr. For luciferase reporter gene assay, 4 uL of ONE-Glo reagent (Promega Corporation, Madison, WI) was added to each well using the FRD and after 30 min incubation at room temperature luminescence intensity was measured using ViewLux plate reader (PerkinElmer, Shelton, CT).
% is scaled to controls: 0 for no effect and ±100 for the full control effect.

Chain of Estrogen receptor (Homo sapiens) (P03372 whole entry, looked up): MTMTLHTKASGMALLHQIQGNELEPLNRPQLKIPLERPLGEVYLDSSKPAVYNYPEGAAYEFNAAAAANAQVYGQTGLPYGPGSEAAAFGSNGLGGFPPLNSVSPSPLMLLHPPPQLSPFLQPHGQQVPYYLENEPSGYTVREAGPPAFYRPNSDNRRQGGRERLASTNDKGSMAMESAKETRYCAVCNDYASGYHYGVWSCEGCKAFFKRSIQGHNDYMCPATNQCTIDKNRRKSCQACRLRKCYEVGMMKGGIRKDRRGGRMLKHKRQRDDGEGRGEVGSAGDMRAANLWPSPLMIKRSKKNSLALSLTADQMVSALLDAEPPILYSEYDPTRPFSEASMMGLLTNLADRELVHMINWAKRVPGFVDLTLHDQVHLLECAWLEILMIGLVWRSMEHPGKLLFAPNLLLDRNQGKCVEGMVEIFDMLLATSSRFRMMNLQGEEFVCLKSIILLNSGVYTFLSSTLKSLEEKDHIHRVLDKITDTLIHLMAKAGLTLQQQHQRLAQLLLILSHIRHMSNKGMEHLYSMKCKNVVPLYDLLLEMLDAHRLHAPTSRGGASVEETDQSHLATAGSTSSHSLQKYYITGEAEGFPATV

Row | Structure (SMILES) | activity change, negative = inhibition
1 | C[C@@H]1CCC[C@H](C)N1CCCC(O)(c1ccccc1)c1ccccn1 (stereo not given in full) | 4.81% [at 42.5 µM]
2 | COc1cc(S(N)(=O)=O)cc(C(=O)O)c1OC | -0.37% [at 42.5 µM]
3 | CCNC(=O)C(C)OC(=O)Nc1ccccc1 (stereo not given) | -3.29%
4 | CC(CN1CC(=O)NC(=O)C1)N1CC(=O)NC(=O)C1 (stereo not given) | -8.56%
5 | O=C(OOC(=O)c1ccccc1)c1ccccc1 | 0.571% [at 42.5 µM]
6 | O=Cc1ccc(C(=O)O)cc1 | 9.07%
7 | CCCCC(CC)COC(=O)CC#N (stereo not given) | 6.06%
8 | N#Cc1ccccc1C#N | 7.11%
9 | CN(C)CCc1c[nH]c2ccc(CS(=O)(=O)N3CCCC3)cc12 | 2.14% [at 42.5 µM]
10 | CC(=O)Nc1ccc(OCCOCCOc2ccc(NC(C)=O)cc2)cc1 | -1.91% [at 42.5 µM]
11 | CCC(C)SSC(C)CC (stereo not given) | 3.63%
12 | CC(C)(C)C(=O)NCCCC(=O)O | 13.7% [at 42.5 µM]
13 | COc1cnc(NS(=O)(=O)c2ccc(N)cc2)nc1 | -1.3% [at 42.5 µM]
14 | CCOC(=O)CC | 14.2%
15 | Cc1ccc(O)c([N+](=O)[O-])c1 | 0%
16 | COc1cc(OC)cc(OC)c1 | -1.04% [at 42.5 µM]
17 | Cc1ccc(Br)cc1 | -1%
18 | O=C1c2ccccc2C(=O)N1CO | 11.9%
19 | COC(=O)c1c(C)cc(O)c(C)c1O | -13%
20 | CCCCc1ccc(Cl)cc1 | 2.8%

Row | Structure (SMILES) | activity change, negative = inhibition
21 | C=COCCCCO | -12.4%
22 | CCCCCCCCCCCCCC(=O)OCC | 5.89%
23 | CC(=O)SC[C@@H](C)C(=O)N1CCC[C@H]1C(=O)N[C@@H](Cc1ccccc1)C(=O)O | 0.194% [at 42.5 µM]
24 | Clc1cc(Cl)c(Cl)c(Cl)c1Cl | 3.85%
25 | CCCc1ccc(O)c(OC)c1 | -4.62%
26 | CO/N=C(\C(=O)O)c1csc(NC(=O)CCl)n1 | 6.33% [at 42.5 µM]
27 | CCCCC(O)/C=C(C)/C=C/C=C/C(=O)N1CCCC1=O (stereo not given) | 5.1% [at 42.5 µM]
28 | Cc1ccc(N)nc1 | 6.17%
29 | CC(C)c1cc(C(C)C)cc(C(C)C)c1 | -0.623%
30 | C=CCCCCCCCCCCCCCC | -1.96% [at 19 µM]
31 | C=CCOC(=O)CCCCCCCC | 0%
32 | CN(C)CCC[C@@]1(c2ccc(F)cc2)OCc2cc(C#N)ccc21 | 7.79% [at 42.5 µM]
33 | Nc1nc(Cl)cc(Cl)n1 | 11%
34 | CCO[Si](CC(C)C)(OCC)OCC | 30.7%
35 | CN(C)CCCN(C)C | -10.8% [at 8.39 µM]
36 | CCCCCCCCCCCCCCCC(=O)OC | -4.11% [at 19 µM]
37 | CCCCCCCCCCCBr | -5.53% [at 42.5 µM]
38 | N=C(N)S(=O)O | -4.24%
39 | CC(=O)SCC(CC(=O)c1ccc(C)cc1)C(=O)O (stereo not given) | 20% [at 42.5 µM]
40 | C[C@]12C=CC(=O)C=C1[C@@H](F)C[C@@H]1[C@@H]2[C@@H](O)C[C@@]2(C)[C@H]1CC[C@]2(O)C(=O)CO | 20.7% [at 42.5 µM]
